Keap1 Nrf2 FP: disrupts human Keap1 binding to Nrf2 peptide. Q14145. 340,000 tested, 0.15% active. inhibition, % at 9.4 µM. Keap1 Kelch-Nrf2 peptide fluorescence polarization, 1536-well; in the data active means inhibition above about 12%;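 further: human Keap1 Kelch domain with fluorescein labeled Nrf2 9mer peptide probe; 0% = neutral control wells and 100% = peptide positive control; higher means more block of Keap1 binding to Nrf2 peptide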
eLon inh: E. coli protease La inhibition. AID 602123. inhibition, % at 7.94 µM. purified E. coli Lon protease, fluorescence polarization. 360,000 tested, 0.42% active. P0A9M0; in the data active means inhibition above about 13%, passing the limit was not always enough;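 further: 0% = enzyme with probe and DMSO and 100% = no enzyme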
C-LANA FP: blocks KSHV LANA C-terminal domain binding to DNA; inhibition, % at 9 µM; MBP-C-LANA/FAM-LBS DNA binding, fluorescence polarization; 340,000 tested, 0.078% active;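 active means highest replicate inhibition at or above 60% at 9 µM, even if other replicates fall short; inactive means all replicates below 60% inhibition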;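 further: 0% = neutral control wells and 100% = 4 µM acridine orange control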
LANA-H2A inh: blocks KSHV LANA binding to histone H2A/H2B; Q9QR71; cell-free LANA-H2A/H2B peptide, fluorescence polarization; inhibition, % (concentration not given with the values); 320,000 tested, 0.6% active; in the data active means inhibition mostly above about 10%, no sharp cut-off; inactive means mostly below about 6.7%
Target sequence (Q9QR71 whole entry, looked up): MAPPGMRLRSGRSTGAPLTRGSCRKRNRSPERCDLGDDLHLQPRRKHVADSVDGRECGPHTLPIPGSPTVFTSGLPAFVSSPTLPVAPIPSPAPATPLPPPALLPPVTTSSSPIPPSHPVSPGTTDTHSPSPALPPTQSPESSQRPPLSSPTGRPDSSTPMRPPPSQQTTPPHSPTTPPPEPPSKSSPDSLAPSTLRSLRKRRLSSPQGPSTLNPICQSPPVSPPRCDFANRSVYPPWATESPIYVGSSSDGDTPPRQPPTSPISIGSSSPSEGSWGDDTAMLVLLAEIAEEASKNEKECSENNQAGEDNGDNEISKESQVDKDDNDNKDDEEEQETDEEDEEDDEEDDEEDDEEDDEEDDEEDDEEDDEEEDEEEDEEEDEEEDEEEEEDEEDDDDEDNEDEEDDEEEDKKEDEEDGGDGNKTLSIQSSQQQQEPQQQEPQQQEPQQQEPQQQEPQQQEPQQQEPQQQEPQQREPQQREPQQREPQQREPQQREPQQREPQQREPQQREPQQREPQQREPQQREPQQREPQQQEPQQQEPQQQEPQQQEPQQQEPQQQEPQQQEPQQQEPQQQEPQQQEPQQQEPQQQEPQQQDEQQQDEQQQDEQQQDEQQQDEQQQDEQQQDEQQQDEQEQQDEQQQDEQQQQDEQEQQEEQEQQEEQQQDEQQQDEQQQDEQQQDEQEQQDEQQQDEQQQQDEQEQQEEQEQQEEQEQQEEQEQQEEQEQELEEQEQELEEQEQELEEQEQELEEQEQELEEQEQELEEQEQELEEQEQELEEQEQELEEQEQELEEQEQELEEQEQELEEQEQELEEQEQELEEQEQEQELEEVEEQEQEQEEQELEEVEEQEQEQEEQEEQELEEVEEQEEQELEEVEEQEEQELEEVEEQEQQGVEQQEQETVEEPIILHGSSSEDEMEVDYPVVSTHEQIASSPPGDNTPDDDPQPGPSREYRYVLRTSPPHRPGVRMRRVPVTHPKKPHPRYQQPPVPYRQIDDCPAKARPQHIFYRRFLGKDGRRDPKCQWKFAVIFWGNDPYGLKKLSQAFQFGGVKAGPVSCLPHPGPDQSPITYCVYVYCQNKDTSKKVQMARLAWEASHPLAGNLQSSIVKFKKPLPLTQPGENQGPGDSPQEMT
Cardiac RTF inh: cardiac RTF calcium desensitization | P19429+P45379 | IANBD-labeled cardiac RTF, Ca2+ fluorescence | inhibition, % at 7.15 µM | 340,000 tested, 0.12% active | AID 493244;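 active means inhibition above the mean inhibition of all tested compounds plus 3 SD, cut at about 17% in these data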;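 further: assay run at fixed EC70 calcium of 1.6 mM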
cardiac RTF act: increases calcium sensitivity of human cardiac regulated thin filaments; IANBD-labeled TnC RTF fluorescence at EC20 calcium; 0% EC20 calcium, 100% full calcium; activation, % at 7.2 µM; 340,000 tested, 0.24% active;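 active means activation above the mean over all tested compounds plus 3 SD, cut at about 30% in these data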;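 further: rise in fluorescence read as greater calcium sensitivity of cardiac thin filaments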
RTF inh confirm: confirmation of inhibitors of cardiac thin filament calcium sensitivity. 360 tested, 8% active. inhibition, % at 7.15 µM. reconstituted cardiac thin filaments, calcium sensitivity fluorescence. shares compounds with Cardiac RTF inh; in the data active means inhibition above about 18%
Active calls of the source: *; x = no result given; ! = not active in a repeat. Only some compounds are listed: those with a hit (about 1.3% of all), similar ones and a draw of the others.

SMILES	Keap1 Nrf2 FP	eLon inh	C-LANA FP	LANA-H2A inh	Cardiac RTF inh	cardiac RTF act	RTF inh confirm
CN(C)CCCn1c(=S)[nH]c2ccccc2c1=O	-21	-1	1	2	12	7	x
CCOC(=O)c1c(C=O)c(C)n(Cc2ccccc2Cl)c1C	-3	6	-2	1	18*	1	-3
CC(O)c1nc2ccccc2n1CCCCOc1ccccc1 (stereo unspecified)	-2	0	0	3	21*	-2	-5
O=C(NCc1ccc(F)cc1)C1(S(=O)(=O)c2ccc(Cl)cc2)CC1	5	2	-2	-9	6	-2	x
Cc1c(NC(=O)CSc2ncnc3ccccc23)c(=O)n(-c2ccccc2)n1C	0	-10	-3	3	-6	-3	x
Cc1c(O)c(=O)n(-c2ccccc2)n1C	-9	-11	-1	8	-6	9	x
Cc1ccc(NC(=O)CCC(=O)c2cccs2)c(Br)c1	-6	-4	0	7	-5	3	x
c1coc(CNC2CCCCCCC2)c1	-2	-7	-1	-2	18*	2	-5
Cc1ccc(CSc2nnc(SCC(=O)N/N=C/C=C/c3ccccc3[N+](=O)[O-])s2)cc1	-4	13	3	-5	21*	8	-5
CCN(CC(=O)Nc1c(F)cccc1F)C(=O)/C=C/c1ccc2ccccc2n1	3	-23	2	-1	20*	-11	2
Cc1cc(OCCCC(=O)NC2=NCCS2)ccc1Cl	-4	-2	0	2	17*	-4	-3
NC(=O)C1CCN(C(=S)NC2CC3C=CC2C3)CC1 (stereo unspecified)	0	7	-3	0	1	-6	x
O=C(COC(=O)CCSc1ccc(F)cc1)NCc1ccc(F)cc1	-6	-4	1	1	5	-5	x
CCC(C)C(NC(=O)C1CCC(C)CC1)C(=O)NC(CCSC)C(=O)OC (stereo unspecified)	2	-4	2	1	18*	1	-6
O=[N+]([O-])c1nn(-c2ccc3c(c2)OCCO3)n(O)c1=NCCC1=CCCCC1	1	2	-1	-1	18*	-2	2
CCN(Cc1ccccc1)C(=O)CSc1ncn[nH]1	-3	7	1	4	-23	-1	x
COc1ccc(C(=O)Nc2cccc(C(=O)Nc3cc(C)ccn3)c2)cc1	1	-3	1	x	0	-10	x
CCCCc1ccc(NC(=O)CSc2nnc(C)c(=O)n2N)cc1	-5	-2	1	-5	-2	4	x
CCn1c(=O)cc(SCC(=O)Nc2cccc(C)n2)c2ccccc21	2	3	1	-3	18*	-4	-4
COc1ccc(S(=O)(=O)Nc2ccc(C)cn2)cc1	-4	-1	-1	8	-6	9	x
CC(=O)Nc1nc(C)cs1	-4	-1	0	-2	-13	-2	x
COc1cccc(NC(=O)NC2CCN(CC(=O)Nc3ccccc3[N+](=O)[O-])CC2)c1	-2	7	1	-15	2	-8	x
CCn1nc([N+](=O)[O-])c(C(C#N)c2nc3cc(C(F)(F)F)ccc3s2)c(Cl)c1=O (stereo unspecified)	-1	1	3	1	19*	-11	2
O=C(O)C1Nc2c(Cl)cc(Cl)cc2C2C=CCC12 (stereo unspecified)	4	-12	26	7	55*	-40	7
O=C(CCCCCN1C(=O)c2ccccc2C1=O)Nc1ccccc1	-3	-2	0	1	18*	1	-5
SMILES	Keap1 Nrf2 FP	eLon inh	C-LANA FP	LANA-H2A inh	Cardiac RTF inh	cardiac RTF act	RTF inh confirm
COc1ccc(CNC(=O)c2ccc(CS(=O)Cc3ccc(Cl)cc3)o2)cc1 (stereo unspecified)	-1	2	1	3	3	-2	x
Cc1ccc(C2CC(c3ccc(NS(C)(=O)=O)cc3)=NN2C(=O)c2ccco2)cc1 (stereo unspecified)	-3	-1	0	-1	20*	4	-3
COCCOC(=O)/C(=C/c1ccc(OC(=O)c2ccccc2)cc1)C(C)=O	-10	4	-2	2	25*	16	3
COc1ccc(NC(=S)N(Cc2ccccn2)Cc2ccccc2Cl)cc1	3	3	0	2	17*	3	2
Cn1nc(N)c2c(-c3ccc(Cl)cc3)c(C#N)c(N)nc21	1	0	-1	-3	-1	11	x
COc1cc(/C=C/C(=O)OCC(=O)NC(=O)NC23CC4CC(CC(C4)C2)C3)ccc1OCC#N	-3	9	-1	-6	18*	5	-2
COc1ccc(-c2ccc3nncn3c2)cn1	x	0	x	x	x	x	x
CN(Cc1cccc(F)c1)C(=O)C1CC(=O)N(Cc2ccco2)C1 (stereo unspecified)	x	15	x	x	x	x	x
O=C(CSc1nc(-c2ccccc2)nc2c1Cc1ccccc1O2)Nc1ccc(C(=O)O)cc1	-4	-5	1	x	20*	-15	2
CCc1cccc(CC)c1NC(=O)COC(=O)CCc1cc(OC)c(OC)c(OC)c1	-5	8	0	x	19*	2	2
CCN(CC)S(=O)(=O)c1ccc(S(=O)(=O)NCC2CCCO2)cc1 (stereo unspecified)	-3	-1	0	3	9	-9	x
CC(OC(=O)c1ccccc1O)C(=O)Nc1ccc(Cl)cn1 (stereo unspecified)	-2	3	1	0	-6	-6	x
CN(N)C(=S)Nc1ccc(Cl)cc1	-2	1	0	-1	18*	3	-3
Cc1cccc(CN2CCC(CNC(=O)Cn3ncc4c([nH]c5ccccc54)c3=O)CC2)c1	2	3	-2	0	-3	-3	x
Cn1c(CNC(=O)CCNC(=O)c2cccc(Br)c2)cc(=O)n(C)c1=O	1	-4	6	-5	-2	2	x
CC(=O)Oc1ccc(C)cc1-n1nc2ccccc2n1	-1	-6	0	-2	20*	0	-7
O=C(CSc1nnc(CNC(=O)c2ccc(F)cc2)o1)NCC1CCCO1 (stereo unspecified)	1	4	-1	18*	27*	-5	0
Cc1noc(C)c1S(=O)(=O)N(C)C[C@H]1Oc2ccc(NS(=O)(=O)c3ccccc3)cc2C(=O)N([C@H](C)CO)C[C@@H]1C	-1	-8	4	-7	-8	3	x
COc1ccccc1NC(=O)CSc1nncn1-c1ccccc1	2	2	2	-13	-7	-1	x
